M1 PAM parental: counter-screen for M1 PAMs: effect in parental CHO-K1 cells; ATP EC20, Fluo-8 calcium fluorescence; 0% at ATP EC20, 100% at ATP max; activation, % at 3 µM; actives 0.02% (n = 360,000); AID 602247;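 active = activation above the run cutoff, the mean activation of all test compounds plus 3 SD, cut at about 40% in these data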;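 note: peak over basal fluorescence ratio in a 140 s read after ATP addition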
CHO-K1 Ca antag: counter-screen for M1 antagonists: effect in parental CHO-K1 cells. ATP-induced calcium, Fluo-8 fluorescence. inhibition, % at 3 µM. actives 0.6% (n = 360,000);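 active = inhibition above a per-plate cutoff, the plate's mean sample inhibition plus 3 SD, cut at about 24% in these data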;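 note: 0% = DMSO plus EC80 ATP and 100% = DMSO alone without ATP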
M1 ag parental: M1 agonist counterscreen hit in parental CHO-K1 cells; Fluo-8 calcium fluorescence; scaled to maximal ATP response, vehicle zero; activation, % at 3 µM; actives 0.48% (n = 360,000); AID 602248; in the data active = activation above about 15%;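 note: untransfected CHO-K1 host cells lacking M1 receptor as counterscreen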
M1 antag: human CHRM1 antagonism. P11229. CHO-K1 hM1, Fluo-8 calcium fluorescence, ACh EC80 antagonist. inhibition, % at 3 µM. actives 1.3% (n = 360,000). AID 588852;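 active = percent inhibition above its own plate's cutoff, namely the mean of that plate's compound wells plus 3 SD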;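 note: peak over basal fluorescence ratio during 140 s after agonist addition; 0% = ACh EC80 plus DMSO and 100% = DMSO alone without agonist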
Target sequence (P11229 whole entry, looked up): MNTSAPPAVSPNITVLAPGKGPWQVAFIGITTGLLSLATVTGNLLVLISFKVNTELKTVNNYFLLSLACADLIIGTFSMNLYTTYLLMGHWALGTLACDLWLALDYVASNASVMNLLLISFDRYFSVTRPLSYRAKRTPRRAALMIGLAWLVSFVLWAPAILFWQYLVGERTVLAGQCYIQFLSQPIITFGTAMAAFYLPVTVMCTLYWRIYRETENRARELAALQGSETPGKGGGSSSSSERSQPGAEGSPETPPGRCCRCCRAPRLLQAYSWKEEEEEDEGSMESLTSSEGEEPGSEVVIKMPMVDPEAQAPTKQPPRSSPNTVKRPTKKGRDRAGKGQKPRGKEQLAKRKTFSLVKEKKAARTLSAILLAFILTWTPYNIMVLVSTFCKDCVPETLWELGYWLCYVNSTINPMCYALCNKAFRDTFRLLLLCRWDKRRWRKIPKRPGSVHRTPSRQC
M1 ag: human M1 muscarinic receptor agonism; P11229; CHO-K1 hM1, Fluo-8 calcium fluorescence, agonist mode; 0% DMSO, 100% acetylcholine EC100; activation, % at 3 µM; actives 0.33% (n = 360,000);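 active = activation above the run's mean compound activation plus 3 SD, cut at about 16% in these data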;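 note: peak over basal fluorescence ratio within a 140 s kinetic read after compound addition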
CHRM1 PAM: potentiates human M1 receptor response to acetylcholine. P11229. activation, % at 3 µM. CHO-K1 hM1, Fluo-8 calcium fluorescence, ACh EC20; 0% = ACh EC20, 100% = maximal ACh. actives 0.088% (n = 360,000). AID 588819; in the data active = activation above about 19%, passing the limit was not always enough
The depositor's hits bear a star. In the library only some 2.4% were active in any assay of this set; here they are far more common.

SMILES	M1 PAM parental	CHO-K1 Ca antag	M1 ag parental	M1 antag	M1 ag	CHRM1 PAM
CCCCONc1ncnc2nonc12	24	-6	0	8	-7	-1
CC(NC(=O)COC(=O)C1CCCCC1)c1ccccc1 (stereo not given)	10	-7	0	-12	-1	7
COc1cccc(NC(=O)CN(C)C(=O)c2cc(-c3ccccc3)nn2-c2ccccc2)c1	16	-14	0	-28	-1	24*
Cc1nc(NC(=O)CSc2nc3ccccc3s2)sc1C(=O)N(C)C	6	-11	3	-20	1	25*
COc1ccc(Br)cc1C=NNS(=O)(=O)c1ccc(C)cc1	-7	20	0	33*	1	-19
N#CC1=C(SCC(=O)c2ccccc2)NC2=C(C(=O)CCC2)C1c1ccco1 (stereo not given)	-6	31*	1	-4	-5	-12
O=C1CCCN1C(=O)CSc1ncnc2sccc12	-18	16	0	9	-5	-4
CCCS(=O)(=O)N1CCN(CC2CC3C=CC2C3)CC1 (stereo not given)	23	-17	1	0	22*	-5
CC(=O)Nc1sc2c(c1C(c1ccccn1)N1CCCC1)CCCC2 (stereo not given)	-18	0	0	14	4	-6
COc1ccc(S(=O)(=O)N2CCCCC2)cc1NC(=O)CN(Cc1ccco1)Cc1ccco1	-2	3	10	44*	7	-20
C/C(=N\O)c1sc(-c2ccccc2)nc1C	2	5	20*	3	-9	3
O=C(c1ccccc1)c1ccc2nc(-c3ccc(NC(=O)c4ccccc4Br)cc3)[nH]c2c1	19	9	5	11	-4	-3
C[C@@]12C(=O)Nc3ccc(Br)cc3C(=O)N1[C@H]1c3ccccc3OC[C@@H]1[C@@H]2c1ccccc1	12	-7	0	27*	-4	-14
Cc1ccc2c(c1)[C@H]1[C@H](CO2)[C@H](c2ccccc2)[C@]2(C)C(=O)Nc3ccc(F)cc3C(=O)N12	-6	-4	0	66*	-5	-30
Cc1ccc(C)c(N2CCN(C(=O)CCCOc3cc(=O)n(C)c4ccccc34)CC2)c1	13	15	6	37*	2	-13
CCCN(CC(=O)Nc1ccccc1C)C(=O)c1ccc(OCc2c(C)noc2C)cc1	-14	5	0	9	-3	-5
Cc1cc2c(=O)n(C)c(SCC(=O)Nc3cccc(F)c3)nc2s1	10	-6	4	4	-5	-1
COc1cc(NC(=O)c2ccc(Cl)cc2)c(Cl)cc1NC(=O)c1cccnc1	17	-7	1	-8	-2	10
Cc1ccc(S(=O)(=O)N(Cc2ccccc2)c2ccccc2C(=O)N2CCCCC2)cc1	12	-14	0	-8	-5	6
CCOC(=O)/C(C#N)=C/C=C1\C=Cc2ccccc2N1CC	8	-11	3	0	-11	6
CCOc1ccc(-c2cc(C(=O)Nc3cc(OC)c(OC)c(OC)c3)[nH]n2)c(C)c1	15	13	3	-8	-2	5
OCCNc1nc2nonc2nc1NCCO	13	-5	0	-2	-5	6
O=C(NC(=S)NNC(=O)c1ccc(Cl)cc1Cl)c1cccnc1	-5	11	0	2	-3	1
CCc1ccc(CNC(=O)C2CCCN(c3nn4c(=O)cc(C)nc4s3)C2)cc1 (stereo not given)	20	-13	0	3	-6	-1
CCn1ccnc1CN1CCc2c([nH]c3ccccc23)C1C(C)(C)C (stereo not given)	15	12	23*	5	-14	-13
SMILES	M1 PAM parental	CHO-K1 Ca antag	M1 ag parental	M1 antag	M1 ag	CHRM1 PAM
COc1ccc(CC(=O)Nc2cccc(-c3ccc4nncn4n3)c2)cc1OC	3	-12	6	1	0	1
COc1cc(CNc2ncnc3c2ncn3[C@H]2CN(Cc3ccco3)C[C@@H](CO)O2)cc(OC)c1OC	2	-9	0	-5	-4	3
Cn1cccc1C(=O)OCc1cc(-c2ccco2)on1	9	-19	0	-1	-4	5
CC(C)Cn1c(-c2ccccc2F)n[nH]c1=S	-5	-13	0	-10	-3	7
Cc1cc(C)c2c(=O)n(CC(=O)Nc3cccc(Cl)c3C)sc2n1	3	4	19*	20	17*	0
CCN(CC)CCOC(=O)C12CC3CC(CC(C3)C1)C2	8	-8	1	41*	-5	-21
O=C(Nc1ccnn1C1CCN(Cc2ccc(O)c(Cl)c2)CC1)C1CCCC1	-6	1	0	-4	-4	1
O=C(Cn1cc([N+](=O)[O-])cn1)NCc1ccccc1	12	0	2	-3	-1	2
COC(=O)CC1C(=O)NCCN1C(=S)Nc1ccccc1Cl (stereo not given)	14	-15	0	-4	-5	6
CCCCCCCCCCOC(=O)Cn1c(COc2cccc(C)c2)[n+](C)c2ccccc21	4	9	0	36*	9	-22
CN(C)CCNC(=O)c1ccc(COc2ccc(Cl)cc2Cl)cc1	17	-8	2	31*	-4	-14
CC(=O)Nc1ccc(/C=N/N2C(C)CCCC2C)cc1 (stereo not given)	11	-11	6	-22	3	14
CCCC(=O)NC(=S)N1CCN(c2ccc([N+](=O)[O-])cc2)CC1	-11	25*	0	11	-4	-7
CN(C)c1cc[n+](CC(=O)c2ccc(Br)cc2)cc1	7	-13	-1	10	-4	-4
COC(=O)c1ccccc1-c1c2ccc(=N)cc-2oc2cc(N)ccc12	-23	88*	678*	102*	890*	-24
CCCCN(C(=O)CSc1nnc(-c2ccc(OC)cc2)n1C(C)C)c1c(N)n(Cc2ccccc2)c(=O)[nH]c1=O	9	-4	-1	-15	-9	14

High-throughput results as filed in PubChem.
